# Laboratory results from the supplement of paper PMC7335073.
# In all, about 4,100 sequences were measured (“relative CpG methylation activity (normalised to average over all NNNCGNNN flanks)”: median about 0.87, highest 2% from about 2.4 on). Shown is part of a subset that was picked to be rich in the highest values.
# Biological target: DNMT3A catalytic domain (mouse) (UniProt O88508)
# Assay: relative CpG methylation activity (normalised to average over all NNNCGNNN flanks) (relative (1 = mean)); higher = more methylation of the central CpG
# Conditions: system: in vitro, murine catalytic domain; CpG state: hemimethylated substrate pool; residues: 608-908
# Method: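 Deep enzymology: a pool of dsDNA substrates with a central CpG flanked by 10 random nucleotides on each side was methylated by the murine DNMT3A or DNMT3B catalytic domain (0.8 mM SAM, 37 °C, 60 min). Methylation was then read out by hairpin ligation, bisulfite conversion and NGS. Values are the average methylation of each NNNCGNNN context (±3 flanks; the outer flanks are random and averaged over), normalised to the overall mean, so 1 = average activity.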
row,Sequence,relative CpG methylation activity
1,CTCCGTCA,1.79
2,CTCCGTCG,1.92
3,TAACGCTT,1.53
4,ATACGTCT,2.22
5,TTCCGTCG,2.09
6,CCACGACG,1.18
7,GAACGTCG,1.25
8,ATACGAGC,2.39
9,GTACGTAC,1.62
10,GGACGCCC,1.88
11,TTACGTTG,1.34
12,CTACGTCT,2.45
13,CCTCGCCG,1.68
14,GGACGGAC,0.861
15,CGTCGAGC,1.06
16,ATCCGCGA,1.03
17,ATCCGCCA,2.4
18,GTCCGTCA,2.41
19,GTCCGCCT,2.6
20,GAGCGCTG,0.969
21,TTCCGCCG,2.55
22,TGACGTAC,0.438
23,ACACGCTA,1.76
24,GCCCGGAT,0.551
25,CTACGCAC,2.15
26,AGCCGTGA,0.258

row,Sequence,relative CpG methylation activity
1,CGACGTCG,1.28
2,TTACGTAT,1.48
3,ACCCGGTC,1.19
4,CAACGCCC,1.52
5,GCACGACG,0.957
6,ACCCGCCC,2.24
7,TTCCGTCT,2.58
8,ACACGCTG,1.74
9,GGGCGCCA,1.15
10,TAACGGCG,0.782
11,AGGCGCAG,0.331
12,CCACGCTG,1.58
13,GTACGCGC,2.11
14,GGCCGCCT,1.37
15,ACACGCAC,1.72
16,GGCCGCTT,1.75
17,ATCCGCTA,1.78
18,ATACGCAT,1.79
19,TTACGCGT,1.81
20,TGCCGTCT,1.28
21,CTTCGCTT,1.78
22,TATCGCCT,1.86
23,CTACGTCA,2.51
24,GGACGTTG,0.114
25,TCTCGACG,0.648
26,CGACGCGT,0.316

row,Sequence,relative CpG methylation activity
1,ACACGAGC,1.54
2,GAACGCCC,1.6
3,ATCCGGAT,1.34
4,TGTCGAAC,0.773
5,CGCCGGTA,0.746
6,TATCGTTG,0.26
7,ATACGCCT,2.76
8,ATACGTCA,2.47
9,AGCCGCAG,0.256
10,GTCCGTCG,2.53
11,GTACGCTG,1.88
12,ACTCGTAG,0.496
13,GCCCGGCG,0.38
14,CTACGATC,2.4
15,ACACGCTT,2.37
16,TTACGCTG,1.74
17,GTTCGCTG,1.46
18,ACACGCCG,1.92
19,CCTCGGAG,0.294
20,AACCGTCG,1.34
21,CCGCGGAA,0.965
22,GTGCGCTA,1.91
23,CTACGGTC,1.92
24,CGCCGAGT,0.664
25,CTACGTCC,2.8
26,ACACGGTC,1.41

row,Sequence,relative CpG methylation activity
1,GTACGACC,2.03
2,TTACGCAA,2.55
3,CGGCGTAC,0.625
4,TACCGTTT,0.414
5,CTTCGGGC,1.16
6,TCTCGGTG,0.645
7,GTACGCAC,1.87
8,GCTCGCCT,2.09
9,ATCCGTCG,2.08
10,ATACGGTC,2.39
11,CCACGTCC,1.94
12,ATCCGCTG,1.62
13,CTCCGCTT,2.3
14,CGCCGACA,0.962
15,TCCCGCAT,0.92
16,CTACGCAG,1.43
17,CTACGAGC,2.44
18,TCCCGTAT,0.643
19,CGACGATT,0.644
20,GCGCGGGG,0.217
21,CCTCGCCT,2.37
22,GCACGAGG,0.755
23,ACCCGGTG,0.688
24,GTCCGCTT,2.54
25,TCCCGAGA,1.02
26,GTACGCCC,2.39

row,Sequence,relative CpG methylation activity
1,TTACGCTT,2.62
2,TCACGCTC,2.5
3,CTCCGTCC,2.65
4,TATCGACT,0.753
5,ATACGCCA,2.6
6,GCCCGAAA,1.39
7,TGTCGGTC,0.542
8,TTCCGCTA,2.3
9,GACCGGCA,0.909
10,AAACGGTC,0.701
11,TGACGTCG,1.02
12,GGCCGGGC,0.75
13,ACTCGGAT,0.799
14,GTCCGCTC,2.37
15,CATCGGGA,0.259
16,TGCCGCTC,1.84
17,GCACGGGA,1.04
18,CTACGTGA,1.2
19,ATACGCCG,2.33
20,TTACGTCG,2.52
21,TTCCGTGG,0.603
22,ATCCGCTC,2.37
23,TACCGGGC,0.455
24,TCCCGCCC,1.99
25,TTACGCTA,1.94
26,GTACGCAA,1.89

row,Sequence,relative CpG methylation activity
1,CACCGCCA,1.32
2,GTACGTCG,1.85
3,TCTCGCCT,1.73
4,GTCCGTTG,1.25
5,AGCCGGGA,0.357
6,TTACGTCT,2.14
7,ACACGTCA,2.19
8,AGGCGCCT,1.88
9,ATCCGGAA,0.939
10,TTACGTTA,2.55
11,TTCCGCGC,2.03
12,GTTCGGTT,0.726
13,CGCCGATA,0.761
14,GTACGTCC,2.41
15,GTCCGCCC,2.41
16,TACCGACC,0.79
17,GGACGATA,0.784
18,CTACGCCA,2.74
19,TAGCGCTG,0.34
20,GGCCGTGC,0.353
21,TCACGACA,1.52
22,TTGCGTCC,2.39
23,TAACGTAC,0.748
24,CTCCGCGT,1.98
25,GAACGTCC,1.06
26,TCTCGCTG,1.57

row,Sequence,relative CpG methylation activity
1,CAACGTCC,1.67
2,CTACGTGT,1.07
3,GGCCGCCG,1.34
4,CGCCGCCT,1.48
5,TTCCGCCC,2.77
6,TTTCGCCG,1.83
7,GTCCGAAC,1.91
8,TTCCGCTT,2.48
9,TCACGTCA,2.03
10,ATACGCGA,1.33
11,GCACGGGC,1.47
12,CCACGTCT,1.61
13,GTCCGCCA,1.87
14,ATACGCTT,2.67
15,ATGCGGTG,0.407
16,CACCGGAA,0.755
17,ATCCGCGT,1.34
18,GTACGCTC,2.72
19,TGCCGAGC,1.38
20,GTACGCCA,2.14
21,CATCGGAG,0.238
22,GATCGAGC,0.679
23,ATACGGTG,0.775
24,GGTCGAAA,0.512
25,GTGCGCCC,2.22
26,CCCCGATA,1.02

row,Sequence,relative CpG methylation activity
1,ATACGAGT,1.56
2,AGCCGCCA,1.02
3,AGACGTAT,0.427
4,TGACGCTT,1.05
5,CCCCGCGC,1.17
6,AACCGCCT,1.76
7,GATCGTTT,0.404
8,TTGCGTAT,1.47
9,CTCCGCTC,2.19
10,AGACGATG,0.457
11,CTCCGCCT,2.45
12,GTACGCTA,1.98
13,ATTCGCTC,1.94
14,GTGCGCCA,2.05
15,GCCCGTTT,0.909
16,ACCCGACG,1.17
17,AGACGCCC,1.43
18,CTACGCTT,2.38
19,TTCCGCGT,1.64
20,AGCCGATT,0.672
21,CTACGTGG,0.594
22,TTACGCTC,2.74
23,ATCCGCCC,2.96
24,CTTCGCAA,1.52
25,CTGCGCCC,2.19
26,GTCCGTCT,2.14

row,Sequence,relative CpG methylation activity
1,ATCCGCCG,2.1
2,AAACGCTC,1.44
3,ATGCGCCC,2.44
4,TTACGTAA,2.54
5,GAACGAGC,1.12
6,GATCGCCG,0.545
7,ACGCGAGT,0.94
8,TGACGTGA,0.475
9,GTGCGCTC,2.03
10,CTACGCCG,2.5
11,GCGCGAGA,0.455
12,AAGCGCAT,0.582
13,CAGCGCTC,1.08
14,TTACGTTT,1.72
15,ATTCGCAA,1.09
16,TTACGTCA,2.5
17,TTGCGATA,1.13
18,TGCCGCGA,0.629
19,GACCGCTC,1.78
20,CTTCGCTC,2.46
21,GCACGTCA,1.86
22,ACACGTCC,2.46
23,GCCCGCCC,2.25
24,GCCCGGGT,0.974
25,TGACGTCA,0.989
26,GCTCGGCC,1.3

row,Sequence,relative CpG methylation activity
1,TGGCGGCC,1
2,CTACGAGA,1.72
3,CTCCGCCG,2.31
4,GTGCGCTT,2.47
5,GTCCGTCC,2.02
6,GTCCGCTG,1.42
7,TTGCGCCC,2.61
8,TCACGCTG,1.32
9,ACACGCCT,2.44
10,GTGCGCCG,1.79
11,TTACGCCG,2.29
12,GTACGTCA,2.5
13,GGCCGCAA,0.657
14,TTACGTAG,1.34
15,CCCCGCCT,2.14
16,CATCGACC,0.793
17,CGCCGCCA,1.25
18,TGCCGCGC,0.766
19,CCGCGTGG,0.205
20,AACCGAGG,0.346
21,ATACGTCG,2.26
22,ATACGCCC,2.85
23,ACTCGATG,0.513
24,GTCCGCGG,0.584
25,TTTCGCTC,2.02
26,TTGCGACT,1.31

row,Sequence,relative CpG methylation activity
1,TTACGCGC,2.44
2,GTACGCTT,2.66
3,TATCGATG,0.224
4,ATGCGCCG,2.39
5,GCACGCTC,1.98
6,ATCCGTCT,2.05
7,CTACGATG,1.2
8,TGACGACG,0.449
9,CTACGAGT,1.7
10,TCACGTCC,1.98
11,CTACGTAA,2.4
12,TTCCGATC,2.29
13,TTCCGACG,1.77
14,CGTCGTAG,0.312
15,TTACGCCC,2.64
16,ATACGACC,2.41
17,GTACGAGC,2.12
18,GATCGCCA,0.923
19,ATCCGTCC,2.61
20,ACCCGCCG,1.76
21,ATACGCTA,2.15
22,TGTCGGAA,0.614
23,GAGCGCCT,1.95
24,CAACGCTC,1.36
25,CTCCGAAG,1.01
26,CGCCGCCC,1.77

row,Sequence,relative CpG methylation activity
1,TTACGTCC,2.56
2,TAACGCCT,1.2
3,CGCCGGCC,0.909
4,CTCCGATC,2.41
5,TTACGGCC,2.24
6,GGCCGAGG,0.41
7,ACGCGCGG,0.42
8,GACCGCTT,1.77
9,AGACGAGA,0.731
10,TTCCGCCT,2.6
11,CTACGTAC,1.9
12,GGACGAGA,0.605
13,CTCCGCCC,2.44
14,CTACGCTC,2.66
15,CTCCGCCA,2.37
16,TTACGCGG,0.654
17,CATCGGGG,0.133
18,CCACGCTC,2.5
19,TTACGCAC,2.32
20,CGGCGTAA,0.615
21,GGACGGGT,0.4
22,CTACGATT,1.89
23,AGACGTCA,1.03
24,GCTCGACA,1.04
25,AAACGTCA,1.14
26,GGTCGTAT,0.455

row,Sequence,relative CpG methylation activity
1,CCACGCCA,1.91
2,ATACGTAA,2.01
3,CTACGTCG,2.46
4,CAACGCTA,0.826
5,GTCCGCCG,2.46
6,ATACGACG,1.73
7,TAACGCCC,1.61
8,CGACGCCA,1.29
9,CCTCGGAT,0.744
10,TTCCGCCA,2.2
11,GGTCGCTG,0.804
12,GGACGGGC,0.536
13,AAACGTAA,0.891
14,ACGCGCCG,1.59
15,CTGCGCAG,0.583
16,ATCCGCCT,2.5
17,CTACGCAT,1.97
18,CCTCGCAA,1.31
19,TCTCGTGT,0.225
20,TAGCGGGT,0.231
21,CCACGCCG,1.71
22,CCACGCAC,1.81
23,GTGCGTGC,1.11
24,TGACGTCC,1.32
25,CTGCGTCC,2.14
26,GAGCGCTT,2.07

row,Sequence,relative CpG methylation activity
1,TTACGCCA,2.33
2,CTTCGCTA,1.66
3,CGACGTTG,0.323
4,TCACGCTA,1.56
5,ACACGCTC,2.4
6,TCTCGAGG,0.357
7,ATACGCTC,2.73
8,GAGCGTAG,0.34
9,TTACGCAT,2.29
10,ATCCGCTT,2.13
11,TCCCGAGT,0.977
12,TTGCGGTC,1.43
13,GTACGTCT,2.06
14,CTACGCCC,2.62
